Z-score and composite z-score data for 8 compounds are collected here from PubChem BioAssay.

Experiment [1] is described as follows: compound effects on lung adenocarcinoma cell viability – A549, calcein-AM fluorescence, 48 h, basal, profiling panel (AID 1162). Also: test concentration not given here. To be noted: higher = more signal.
Experiment [2] in a line: compound effects on differentiated 3T3-L1 adipocyte viability – cell-based, 3T3-L1 adipocytes, calcein-AM fluorescence, 48 h, basal, profiling panel (AID 1163). Also: test concentration not given here. To be noted: 3T3-L1 adipocytes viability, higher = more signal.
The nature of experiment [3]: compound effects on hepatocellular carcinoma cell viability – HepG2, calcein-AM fluorescence, 48 h, basal, profiling panel (AID 1164). Also: test concentration not given here. The conditions noted are these: higher = more signal.
A short description of experiment [4]: compound effects on multiple myeloma cell viability – MM1S, calcein-AM fluorescence, 48 h, basal, profiling panel (AID 1165).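 Also: viability of MM1S multiple myeloma cells under basal unstimulated conditions; test concentration not given here.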 To be noted: higher = more signal.
Experiment [5] is described as follows: calcein-AM signal in unstimulated myeloma cells – cell-based, calcein-AM fluorescence, 48 h, PK04 Diversity Set, profiling panel (AID 1166).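 Also: cells grown under basal conditions without added stimulus; test concentration not given here.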 To be noted: RPMI8226 myeloma viability, higher = more signal.
Experiment [6] in a line: JC-1 mitochondrial signal, unstimulated HepG2 cells – cell-based, JC-1 fluorescence, 24 h, 100 nL compound, profiling panel (AID 1167). Also: test concentration not given here. The conditions noted are these: HepG2 mitochondrial potential, higher = more signal.
A short description of experiment [7]: JC-1 mitochondrial signal, unstimulated adipocytes – cell-based, JC-1 fluorescence, 3T3-L1 adipocytes, 24 h, 100 nL compound, profiling panel (AID 1168). Also: test concentration not given here. The conditions noted are these: JC-1 mitochondrial fluorescence, higher = more signal, called active from +8 up or from −8 down.
Experiment [8] is described as follows: JC-1 mitochondrial signal, unstimulated myeloma cells – cell-based, JC-1 fluorescence, RPMI8226, 24 h, 100 nL compound, profiling panel (AID 1169). Also: test concentration not given here. The conditions noted are these: JC-1 mitochondrial potential fluorescence, higher = more signal.
Experiment [9] can be described thus: JC-1 mitochondrial signal, unstimulated MM1S myeloma – cell-based, JC-1 fluorescence, 24 h, 100 nL compound, profiling panel (AID 1170). Also: test concentration not given here. To be noted: MM1S mitochondrial potential, higher = more signal.
Experiment [10] can be described thus: resazurin metabolic signal in A549 cells – cell-based, resazurin fluorescence, 24 h, PK04 Diversity Set, profiling panel (AID 1171). Also: test concentration not given here. To be noted: A549 viability, higher = more signal, called active from +8 up or from −8 down. A general note: Resazurin is reduced to fluorescent resorufin, in cell work by metabolically active cells.
A short description of experiment [11]: resazurin metabolic signal in HepG2 cells – cell-based, resazurin fluorescence, 24 h, PK04 Diversity Set, profiling panel (AID 1172). Also: test concentration not given here. To be noted: HepG2 viability, higher = more signal.
A short description of experiment [12]: budding yeast growth changes without added modifier – OD600, strain BY4716, 24 h, basal condition, primary screen (AID 1173). The conditions noted are these: S. cerevisiae BY4716 growth, OD600, 24 h; higher = more signal, called active from +8 up or from −8 down.
The nature of experiment [13]: viability profiling in MM1S myeloma cells – cell-based, resazurin fluorescence, basal, 24 h, PK04 Diversity Set, profiling panel (AID 1174). Also: test concentration not given here. To be noted: higher = more signal, called active from +8 up or from −8 down.
The target in experiment [14] is Dihydroorotate dehydrogenase (quinone), mitochondrial (Plasmodium falciparum (isolate 3D7)) (UniProt Q08210). The experiment in a line: inhibition of P. falciparum DHODH – biochemical, C-terminal His tag, absorbance 600 nm, primary screen (AID 1175).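 Also: recombinant parasite enzyme with a five histidine tag at its C terminus; test concentration not given here.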 The conditions noted are these: PfDHODH enzyme, DCIP absorbance 600 nm; higher = more signal, called active from +8 up or from −8 down.

Experiment [15] is described as follows: inhibition of PAO1 biofilm formation – strain PAO1, LB-PBS medium, absorbance 600 nm, primary screen (AID 1176). Also: test concentration not given here. To be noted: P. aeruginosa PAO1 growth/biofilm, A600, 12 h; higher = more signal.
Experiment [16] can be described thus: growth modulation of vineyard yeast isolate – strain RM11-1a, OD600, basal, 24 h, primary screen (AID 1177).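 Also: cultures grown under basal conditions with no added stressor; test concentration not given here.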 The conditions noted are these: S. cerevisiae RM11-1a growth, OD600, 24 h; higher = more signal, called active from +8 up or from −8 down.
The nature of experiment [17]: growth of efflux-deficient E. coli DRC39 – strain DRC39, OD650, 24 h, E. coli filamentation inducers, primary screen (AID 1178).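 Also: growth measured as culture turbidity by optical density at 650 nm; test concentration not given here.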 The conditions noted are these: E. coli DRC39 acrAB, higher = more signal, called active from +8 up or from −8 down.
Experiment [18] is described as follows: growth of efflux-deficient E. coli DRC39 – strain DRC39, OD650, 48 h, E. coli filamentation inducers, primary screen (AID 1179).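 Also: screen aims at cell division blockers that make cells filament.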 The conditions noted are these: E. coli DRC39 delta-acrAB growth, higher = more signal, called active from +8 up or from −8 down.
The nature of experiment [19]: viability profiling in RPMI8226 myeloma cells – cell-based, resazurin fluorescence, basal, 24 h, PK04 Diversity Set, profiling panel (AID 1180).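 Also: RPMI8826 multiple myeloma cell line at 5000 cells per well; test concentration not given here.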 The conditions noted are these: higher = more signal.
Experiment [20] deals with E3 ubiquitin-protein ligase XIAP (Homo sapiens) (UniProt P98170). The experiment in a line: small molecules binding XIAP protein – biophysical, small-molecule microarray, fluorescence 635 nm, primary screen (AID 1181).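 Also: score merges 667 nm emission and signal to noise over triplicate slides.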 The conditions noted are these: higher = more signal.

Each structure is given as a SMILES string. Calls of active or inactive are those of the source. Unless noted, no rule for the calls is given here.

Sequence of E3 ubiquitin-protein ligase XIAP (Homo sapiens) (P98170 whole entry, looked up): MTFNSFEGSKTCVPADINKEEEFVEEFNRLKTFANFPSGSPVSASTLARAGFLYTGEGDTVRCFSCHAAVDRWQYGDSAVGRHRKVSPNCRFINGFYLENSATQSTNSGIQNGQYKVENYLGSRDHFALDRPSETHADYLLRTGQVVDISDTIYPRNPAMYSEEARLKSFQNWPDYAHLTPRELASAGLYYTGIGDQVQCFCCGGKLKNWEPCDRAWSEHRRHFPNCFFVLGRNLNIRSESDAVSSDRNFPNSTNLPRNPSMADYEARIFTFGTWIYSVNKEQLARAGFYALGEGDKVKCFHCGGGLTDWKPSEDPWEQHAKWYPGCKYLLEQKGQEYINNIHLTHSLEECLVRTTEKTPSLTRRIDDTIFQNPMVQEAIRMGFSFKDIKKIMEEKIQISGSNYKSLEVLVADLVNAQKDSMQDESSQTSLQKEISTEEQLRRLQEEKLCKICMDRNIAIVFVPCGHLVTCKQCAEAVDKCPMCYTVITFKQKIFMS
Sequence of Dihydroorotate dehydrogenase (quinone), mitochondrial (Plasmodium falciparum (isolate 3D7)) (Q08210 whole entry, looked up): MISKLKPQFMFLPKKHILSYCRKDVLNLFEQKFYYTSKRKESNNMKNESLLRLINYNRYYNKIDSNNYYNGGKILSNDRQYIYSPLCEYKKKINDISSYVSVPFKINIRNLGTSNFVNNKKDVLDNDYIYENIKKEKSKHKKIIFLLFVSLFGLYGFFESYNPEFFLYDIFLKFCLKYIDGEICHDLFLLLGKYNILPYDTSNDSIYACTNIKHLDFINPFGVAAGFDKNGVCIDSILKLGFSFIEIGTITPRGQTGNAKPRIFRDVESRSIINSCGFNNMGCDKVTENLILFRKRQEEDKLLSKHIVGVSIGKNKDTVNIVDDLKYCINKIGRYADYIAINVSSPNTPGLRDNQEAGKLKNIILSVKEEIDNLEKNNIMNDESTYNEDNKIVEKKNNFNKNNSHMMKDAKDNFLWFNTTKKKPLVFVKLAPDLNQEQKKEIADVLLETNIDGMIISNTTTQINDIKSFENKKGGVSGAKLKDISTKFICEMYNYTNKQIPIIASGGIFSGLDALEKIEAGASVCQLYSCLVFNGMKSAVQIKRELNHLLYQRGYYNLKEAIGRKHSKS

Turning to `CC(=O)NCCCC[C@@H]1NC(=O)[C@H]2C[C@@H](C(=O)NCCCCCC[N+](C)(C)C)[C@@H](c3cccc(OCCO)c3)N2C1=O`, the z-score in [1] is -0.144; in [2], 1.14; in experiment [3], -0.827; in experiment [4], 0.385; in experiment [5], -0.418; in [6], -1.44. Besides, the z-score is 0.326 (inactive) in experiment [7]; -0.135 in experiment [8]; -0.872 in experiment [9]; 0.925 (inactive) in [10]; 1.04 in [11]; -0.458 (inactive) in experiment [12]. Also, the z-score in experiment [13] was 0.56 (inactive); in experiment [15], 3.45 (inactive); in experiment [16], -0.718 (inactive); in experiment [17], -0.47 (inactive); in experiment [18] it was -0.711 (inactive); in experiment [19], 0.0647. Besides, the composite z-score is -1.75 (inactive) in experiment [14] and 0.0871 in experiment [20].

Regarding `C=CCOC(=O)[C@@H]1[C@H]2C(=O)O[C@H](c3ccccc3)[C@H](c3ccccc3)N2[C@H](c2ccc(OCCOC(=O)[C@@H]3C[C@@H]4C(=O)N[C@@H](Cc5ccccc5)C(=O)N4[C@@H]3c3cccc(OCCO)c3)cc2)[C@@]12C(=O)Nc1ccc(I)cc12`, the z-score in experiment [1] is -1.15; in experiment [2], 0.185; in experiment [3], -0.0074; in [4], 0.359; in [5] it was -1.1; in [6], -1.57. The z-score in experiment [7] is 0.235 (inactive); in [8], -0.505; in experiment [9], -1.14; in experiment [10] it was 0.789 (inactive); in experiment [11], 0.134; in experiment [12], 1.94 (inactive). Further, the z-score in [13] was 0.375 (inactive); in experiment [15], 2.17 (inactive); in experiment [16], 2.94 (inactive); in experiment [17] it was 0.421 (inactive); in [18] it was -0.463 (inactive); in [19] it was 0.318. In addition, the composite z-score in experiment [14] is -0.0168 (inactive); in experiment [20], 0.434.

Consider `CC(C)(C)OC(=O)CC[C@@]1(C(=O)O)N=C(c2ccc(OCCCO)cc2)O[C@@H]1c1ccccc1N=[N+]=[N-]`, for which the z-score in [1] is 0.188; in [2], -0.364; in experiment [3], 0.218; in [4], -0.0694; in experiment [5] it was -0.385; in [6] it was -2.88. In addition, the z-score in experiment [7] was -1.08 (inactive); in experiment [8] it was -0.759; in experiment [9], -1.12; in experiment [10], 0.0421 (inactive); in experiment [11] it was 0.166; in experiment [12], 0.523 (inactive). Further, the z-score in experiment [13] was -0.789 (inactive); in experiment [15], 0.659 (inactive); in experiment [16], 0.0589 (inactive); in experiment [17], 0.428 (inactive); in experiment [18], 0.367 (inactive); in [19], -0.105. The composite z-score in [14] was 0.0016 (inactive); in [20], -0.187.

For the compound `COc1cc(CO)ccc1OC(C)=O`, the z-score in experiment [1] is 0.653; in experiment [2] it was 0.584; in experiment [3], 1.04; in experiment [4], 1.12; in [5] it was 1.19; in experiment [6], 0.302. Also, the z-score was 0.791 (inactive) in [7]; 0.41 in [8]; 0.433 in [9]; -1.08 (inactive) in experiment [10]; -0.386 in experiment [11]; -0.277 (inactive) in experiment [12]. Also, the z-score is -0.779 (inactive) in [13]; -0.248 (inactive) in experiment [15]; -1.18 (inactive) in [16]; 0.35 (inactive) in experiment [17]; 0.915 (inactive) in [18]; -0.927 in experiment [19]. Besides, the composite z-score in experiment [14] was -1.75 (inactive); in experiment [20] it was -0.17.

For `COCCOC(=O)N1C(=O)[C@@]2(c3cc(C#Cc4ccc(OC)cc4)ccc31)[C@H](C(=O)N1CCN(c3ncccn3)CC1)[C@H]1C(=O)O[C@H](c3ccccc3)[C@H](c3ccccc3)N1[C@@H]2c1ccc(O)cc1`, the z-score in experiment [1] was 1.23; in [2], 1.26; in [3], 0.986; in experiment [4] it was 0.973; in experiment [5], 0.806; in experiment [6] it was -0.013. Moreover, the z-score is 2.2 (inactive) in experiment [7]; 0.157 in [8]; 0.193 in [9]; 1.31 (inactive) in experiment [10]; -0.221 in [11]; 0.558 (inactive) in experiment [12]. Also, the z-score is -1.68 (inactive) in experiment [13]; 1.42 (inactive) in experiment [15]; -0.604 (inactive) in [16]; -0.0707 (inactive) in [17]; 1.09 (inactive) in experiment [18]; 0.0808 in [19]. The composite z-score was -1.45 (inactive) in experiment [14] and 0.134 in experiment [20].

As for `O=C1O[C@H](c2ccccc2)[C@H](c2ccccc2)N2[C@H]1[C@@H](C(=O)O)[C@]1(C(=O)Nc3ccc(C#CC4(O)CCCCCC4)cc31)[C@H]2c1ccc(OCCO)cc1`, the z-score in experiment [1] was 0.82; in [2], 0.287; in experiment [3], 0.293; in [4], -1.99; in [5], -0.216; in [6] it was -1.82. The z-score was -1.07 (inactive) in [7]; -0.559 in experiment [8]; -0.683 in experiment [9]; -0.0693 (inactive) in [10]; 0.246 in experiment [11]; -0.495 (inactive) in experiment [12]. For the same compound, the z-score in experiment [13] was -0.249 (inactive); in experiment [15], 1.07 (inactive); in experiment [16] it was 2.12 (inactive); in experiment [17], -0.184 (inactive); in experiment [18], -0.151 (inactive); in experiment [19], -0.317. Moreover, the composite z-score in [14] was -4.61 (inactive); in experiment [20], -0.0181.

On to `CCOC(=O)C1=C[C@@H](C(C)C)N(S(=O)(=O)c2ccc(C)cc2)[C@H]1c1ccc(C(C)C)cc1`, for which the z-score in experiment [1] was 0.012; in experiment [2] it was 0.256; in experiment [3] it was -0.493; in experiment [4], -0.955; in experiment [5], -2.18; in experiment [6], 7.47. Further, the z-score in experiment [7] is -0.0264 (inactive); in experiment [8], -0.0684; in experiment [9] it was -0.776; in [10], 3.1 (inactive); in experiment [11], 0.346; in experiment [12], 1.05 (inactive). Also, the z-score in experiment [13] is 0.52 (inactive); in experiment [15] it was -0.281 (inactive); in experiment [16], 0.55 (inactive); in [17], -0.558 (inactive); in experiment [18], 0.399 (inactive); in [19], 0.548. In addition, the composite z-score in [14] is -1.11 (inactive); in experiment [20], -0.192.

For the compound `C=C(COC)C(=O)CC[C@@H](OC(=O)c1cccnc1)c1ccc(CO)o1`, the z-score was 0.408 in experiment [1]; -0.615 in experiment [2]; 0.0726 in experiment [3]; -0.193 in [4]; -0.205 in experiment [5]; -0.178 in experiment [6]. For the same compound, the z-score in experiment [7] was -0.294 (inactive); in experiment [8] it was 0.0598; in experiment [9], 0.627; in [10] it was 0.709 (inactive); in experiment [11] it was 0.114; in experiment [12], -0.0873 (inactive). The z-score was 0.78 (inactive) in experiment [13]; 0.649 (inactive) in experiment [15]; -0.318 (inactive) in experiment [16]; 0.831 (inactive) in experiment [17]; 0.555 (inactive) in experiment [18]; 0.807 in experiment [19]. Moreover, the composite z-score was -0.604 (inactive) in experiment [14] and -0.0802 in [20].
